# Only some compounds are listed: those with a hit (about 4.2% of all), similar ones and a draw of the others.
# V-ATPase pH – regulators of yeast V-ATPase proton pumping, primary screen, pHLuorin cytosolic pH fluorescence | S. cerevisiae | response, % at 10 µM | hit rate 0.37% among 350,000 | AID 504577, 2011; in the data active means response mostly above about 7.3%, no sharp cut-off; inactive means mostly below about 5.4%; further: actives read high
# tim10-1 inh – growth inhibitors of tim10-1 mutant yeast, primary screen, luminescence, uHTS. S. cerevisiae tim10-1 ts strain growth, BacTiter-Glo, 24 h. inhibition, % at 20 µM. hit rate 2.2% among 330,000;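 active means inhibition of at least 40%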;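 further: mutant grown at 25 °C; 0% = DMSO wells with yeast and 100% = wells holding no yeast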
# NALP3 yeast inh – NALP3 inflammasome inhibitors in reconstituted yeast, primary screen, luminescence, uHTS | hit rate 0.39% among 330,000 | Yeast reconstituted NLRP3/ASC/caspase-1, beta-gal luminescence, 24 h | inhibition, % at 10 µM;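 active means inhibition of 50% or more; inactive means inhibition below 50%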;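 further: plate controls were induced DMSO wells for no effect and uninduced yeast grown without galactose for full effect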
# tim23-1 inh – growth inhibitors of tim23-1 mutant yeast, primary screen, luminescence, uHTS; hit rate 1.3% among 330,000; inhibition, % at 20 µM; AID 463212, 2010; S. cerevisiae tim23-1 growth, BacTiter-Glo luminescence, 24 h;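 active means growth inhibition of the mutant yeast at or above 50%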;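 further: temperature-sensitive mutant grown at 25 °C; plate controls were DMSO-treated mutant yeast for no effect and medium wells lacking yeast for full effect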
# NALP1 yeast inh – NALP1 inflammasome inhibitors in reconstituted yeast, colorimetric, S. cerevisiae, triplicate retest | S. cerevisiae NALP1/ASC/caspase-1 growth, X-gal OD620, 72 h | inhibition, % at 10 µM | hit rate 0.61% among 280,000 | AID 2071, 2009; in the data active means inhibition mostly above about 24%, no sharp cut-off; inactive means mostly below about 32%
# TIM10 inh – growth inhibitors of isogenic TIM10 control yeast, primary screen, counter-screen for tim10-1 yeast inhibitor project, luminescence, uHTS. S. cerevisiae TIM10 strain growth, BacTiter-Glo luminescence, 24 h. inhibition, % at 10 µM. hit rate 1.4% among 330,000;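 active means inhibition of 40% or more at the single tested concentration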;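 further: wild-type TIM10 isogenic control strain grown at permissive 25 °C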
# tim10-1 conf – growth inhibitors of tim10-1 mutant yeast, confirmation, single concentration, luminescence, S. cerevisiae; inhibition, % at 20 µM; AID 463213, 2010; S. cerevisiae tim10-1 ts strain growth, BacTiter-Glo, 24 h; shares compounds with tim10-1 inh; hit rate 56% among 7,400;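 active means inhibition of yeast growth at or above a set limit in either of two repeat tests at 20 µM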;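 further: tim10-1 mutant grown at permissive 25 °C to find synthetic lethal compounds; 0% = DMSO yeast wells and 100% = medium wells without yeast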
# tim10 confirm – growth inhibitors of wild-type TIM10 yeast, confirmation, counter-screen for tim10-1 synthetic lethality project, single concentration, luminescence, S. cerevisiae. shares compounds with TIM10 inh. AID 463215, 2010. hit rate 63% among 4,600. inhibition, % at 10 µM. S. cerevisiae tim10 strain growth, BacTiter-Glo luminescence, 24 h;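 active means inhibition of yeast growth at or above a set limit in either of two replicates at 10 µM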;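 further: this counterscreen used the strain with wild-type TIM10; 0% = yeast with DMSO and 100% = medium wells lacking yeast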
# tim23-1 confirm – tim23-1 mutant yeast growth inhibitors, confirmation, luminescence, single concentration. hit rate 83% among 4,400. inhibition, % at 20 µM. S. cerevisiae tim23-1 growth, BacTiter-Glo luminescence, 24 h. shares compounds with tim23-1 inh;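 active means inhibition above about 39% in either of two replicate wells at 20 µM, limit read from the data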;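 further: temperature-sensitive tim23-1 mutant grown at 25 °C; 0% = DMSO wells with yeast and 100% = medium wells without yeast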
# The depositor's hits bear a star; nt = not tested or not shown.
SMILES,V-ATPase pH,tim10-1 inh,NALP3 yeast inh,tim23-1 inh,NALP1 yeast inh,TIM10 inh,tim10-1 conf,tim10 confirm,tim23-1 confirm
COc1ccccc1N1CCN(Cc2cc(Br)c(O)c3ncccc23)CC1,0.4,53.6*,-12.5,67.5*,-44.4,-8.7,19.2,nt,57.4*
O=C(COC(=O)c1ccc([N+](=O)[O-])s1)NCc1ccccc1,-2.3,41.2*,3.9,51.1*,30.0,54.1*,40.5*,31.5*,32.6
CCOc1ccc(C(C)(C)C)cc1S(=O)(=O)N1CC(C)OC(C)C1 (centres undefined),-2.0,43.6*,11.8,55.0*,4.3,32.0,27.9,nt,42.1*
O=C(Nc1cccc(Br)c1)c1ccc(CN2CCc3ccccc3C2)cc1,5.7,44.3*,36.2,63.4*,16.6,43.7*,31.4*,38.0*,74.2*
S=C(NCc1ccco1)NCC(c1ccco1)N1CCCCC1 (centres undefined),-1.9,-1.3,7.4,-3.0,-0.6,1.3,nt,nt,nt
Cc1onc(-c2ccccc2)c1-c1nc2cc(Cl)ccc2c(=O)o1,-1.2,43.3*,9.7,68.4*,-0.8,19.2,17.6,nt,52.7*
CCC(C)NC(=O)CN(C1CCCCC1)S(=O)(=O)c1ccc(F)cc1 (centres undefined),-5.0,10.3,16.6,19.1,17.1,-4.8,nt,nt,nt
O=Cc1cn(CCOc2ccccc2)c2ccccc12,1.3,11.9,20.8,27.3,9.6,8.5,nt,nt,nt
O=C(NCCc1ccccc1)C(=O)c1c(-c2ccccc2)cc2ccccn12,1.3,51.4*,18.0,53.3*,9.8,27.4,35.7*,nt,53.8*
N/C(=N\OC(=O)N1c2ccccc2Sc2ccccc21)c1ccccc1,-2.4,61.1*,38.4,66.0*,44.1,84.1*,47.9*,85.3*,50.0*
COc1cc(C=O)c(Br)cc1OC1CCCC1,1.0,48.0*,-80.5,55.9*,-10.6,44.9*,33.0*,33.8*,53.1*
COC(=O)C(C)N(C(=O)c1cccc(Cl)c1)c1c(C)cccc1C (centres undefined),0.8,34.6,-23.0,35.2,34.0,30.2,nt,nt,nt
COc1ccc(/C=C(/NC(=O)c2ccccc2)C(=O)NCc2ccncc2)cc1,-5.9,4.3,4.3,4.8,12.6,6.5,nt,nt,nt
O=C1/C(=C/c2cccc(F)c2)Oc2cc(O)ccc21,-0.5,51.7*,14.2,51.5*,-5.8,23.9,38.8*,nt,70.8*
Cc1ccc2ccccc2[n+]1CCCS(=O)(=O)[O-],-4.2,1.0,11.5,7.3,-5.3,-10.4,nt,nt,nt
Cc1ccc(C(=O)c2ccccc2C(=O)Nc2ccccc2)cc1,2.1,19.9,13.8,34.6,nt,10.1,nt,nt,nt
CC(C)Cn1c(N)c(C(=O)COC(=O)c2c(O)c(Cl)cc(Cl)c2Cl)c(=O)n(C)c1=O,-4.0,41.8*,18.0,50.9*,nt,25.6,25.9,nt,57.5*
Cc1cc(-c2ccc(N=Nc3c(S(=O)(=O)O)cc4cc(S(=O)(=O)O)cc(N)c4c3O)c(C)c2)ccc1N=Nc1c(S(=O)(=O)O)cc2cc(S(=O)(=O)O)cc(N)c2c1O,nt,64.5*,34.5,72.0*,nt,54.9*,65.7*,46.6*,77.3*
O=C(NCc1ccco1)c1cc2cc(Br)ccc2o1,-3.0,25.0,28.3,43.8,18.1,8.7,nt,nt,nt
CCC(=O)N1CCN=C1SCc1ccccc1,0.5,-10.4,0.0,3.6,-34.3,2.0,nt,nt,nt
COc1ccc(N2CCN(C(=O)c3sc4nc(-c5ccc(F)cc5)cn4c3C)CC2)cc1,-2.9,-6.8,14.3,5.2,nt,-15.9,nt,nt,nt
O=c1/c(=C/c2ccco2)sc2nc(-c3ccccc3Br)nn12,5.4,45.0*,7.9,57.1*,12.8,63.7*,40.7*,51.0*,45.2*
O=C(O)c1cc2c([nH]c1=O)CCCC2,2.1,5.1,9.5,1.4,-0.3,-10.8,nt,nt,nt
COc1cc(/C=C/C(=O)c2c(O)ccc3c(C)cc(=O)oc23)ccc1O,6.1,77.7*,32.2,73.3*,16.2,57.1*,71.8*,72.9*,82.0*
CCS(=O)(=O)n1nc(-c2ccc(C)cc2)nc1N,-3.3,7.2,10.8,17.7,-24.3,-2.1,nt,nt,nt
SMILES,V-ATPase pH,tim10-1 inh,NALP3 yeast inh,tim23-1 inh,NALP1 yeast inh,TIM10 inh,tim10-1 conf,tim10 confirm,tim23-1 confirm
CCOc1cc(/C=C(\C#N)C(N)=O)ccc1OS(=O)(=O)c1ccccc1,-0.4,47.8*,9.8,56.7*,14.7,31.3,37.8*,nt,58.1*
O=c1c2[nH]c3ccc(Br)cc3c2ncn1Cc1ccncc1,nt,-8.3,14.4,-15.8,26.4,-23.1,nt,nt,nt
COc1cc(C2OC(=O)C3C(c4ccc(OC(C)=O)c(OC)c4)OC(=O)C23)ccc1OC(C)=O (centres undefined),-1.1,11.3,18.3,10.3,nt,7.4,nt,nt,nt
CC1CCN(C(=O)c2ccc([N+](=O)[O-])o2)CC1,3.7,41.2*,36.8,55.5*,-7.1,6.1,40.2*,nt,57.7*
Clc1ccc(-c2n[nH]c3c2CCC3)cc1Cl,0.4,55.8*,6.8,59.2*,10.7,49.4*,48.5*,56.7*,8.4
COc1ccccc1/C=C/C(=O)NCCc1ccccn1,2.7,-16.9,19.7,-3.1,28.6,4.3,nt,nt,nt
CC1(C)C(CSc2nc3ccccc3[nH]2)C1(Cl)Cl (centres undefined),0.0,45.4*,30.3,57.3*,5.8,34.7,24.6,nt,60.1*
CC(=O)NCCn1c(SCc2ccc(C)cc2C)nc2ccccc2c1=O,-1.2,40.1*,17.9,55.9*,-1.2,34.1,27.2,nt,33.3
Cc1ccc(Cn2c(CN(C)Cc3ccccc3)nc3c2c(=O)n(C)c(=O)n3C)cc1,0.2,31.1,8.4,40.4,19.6,20.6,nt,nt,nt
Cc1cc(C)cc(NC(=S)Nc2ccc(Cl)c(Cl)c2)c1,-0.7,61.5*,24.8,79.5*,-1.1,43.0*,55.8*,37.4*,74.8*
CCn1c(C(=O)NC(C)c2ccc3c(c2)OCCO3)cc2sccc21 (centres undefined),-0.5,43.9*,5.7,52.7*,11.5,19.1,31.6*,nt,46.0*
COc1ccc(CN(Cc2nc3ccccc3c(=O)[nH]2)C(=O)NC2CCCCC2)cc1,-3.4,28.2,4.5,11.4,4.4,28.6,nt,nt,nt

# Compound activity as filed in PubChem BioAssay.
